Data published in PubChem BioAssay (Tox21).
Results filed as inconclusive are left out. Active and inactive are the calls of the source. Calls come from the whole dose curve; as a rule, active = well fitted curve in the direction sought with a large enough effect in the repeat runs; inconclusive = weak or mixed curves; inactive = no such curve, though single readings can be large; an effect the other way counts as inactive or inconclusive.

How the values were obtained:
[1] = qHTS RealTime-Glo MT Cell Viability Assay in HEK293 cells - 16 hour (AID 1224872); note: top concentration of the series differs between compounds; nearly all actives have a fitted effect of over 50% in size
Summary of the method: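 Quantitative high-throughput screen of the Tox21 10K library in HEK293: cells and RealTime-Glo reagents plated together, compound added at 5 h, luminescence monitored through 40 h at 37 C.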

[2] = qHTS RealTime-Glo MT Cell Viability Assay in HepG2 cells - 8 hour (AID 1224873); note: nearly all actives have a fitted effect of over 55% in size
Summary of the method: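 HepG2 cells (600/well) mixed with RealTime-Glo MT reagent, settled 5 h at 37 C/5% CO2 before compound addition. Nonlytic NanoLuc luminescence from viable-cell prosubstrate reduction read repeatedly during 40 h treatment at 37 C.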

[3] = A CellTox Green Cytotoxicity Assay to monitor cytotoxicity in HEK293 cells - 24 hour (AID 1224875); note: nearly all actives have a fitted effect of over 45% in size; note: potency is the fitted concentration of half-maximal effect
Summary of the method: (§1)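 Real-time, in one plate: 600 HEK293 cells/well with dead-cell DNA dye, pinned compound after 5 h, 37 C incubation over 40 h; viable cells give no appreciable fluorescence.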

[4] = A CellTox Green Cytotoxicity Assay to monitor cytotoxicity in HepG2 cells - 16 hour (AID 1224876); note: nearly all actives have a fitted effect of over 45% in size; note: potency is the fitted concentration of half-maximal effect
Summary of the method: (§2)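 Cytotoxicity was tracked as dead-cell DNA fluorescence in HepG2 cells treated with test compounds at 37 C; each time-point value comes from one kinetic series spanning 0, 8, 16, 24, 32 and 40 h.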

[5] = qHTS RealTime-Glo MT Cell Viability Assay in HepG2 cells - 32 hour (AID 1224877); note: nearly all actives have a fitted effect of over 55% in size
Summary of the method: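 Compound treatment began 5 h after plating HepG2 cells (600/well) with NanoLuc luciferase and prosubstrate. Plates stayed at 37 C for 40 h; luminescence was captured at six time points, 0 h through 40 h.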

[6] = A CellTox Green Cytotoxicity Assay to monitor cytotoxicity in HepG2 cells - 24 hour (AID 1224878); note: nearly all actives have a fitted effect of over 45% in size; note: potency is the fitted concentration of half-maximal effect
Summary of the method: as §2

[7] = A CellTox Green Cytotoxicity Assay to monitor cytotoxicity in HepG2 cells - 40 hour (AID 1224879); note: nearly all actives have a fitted effect of over 40% in size; note: potency is the fitted concentration of half-maximal effect
Summary of the method: as §2

[8] = qHTS RealTime-Glo MT Cell Viability Assay in HEK293 cells - 0 hour (AID 1224880); note: top concentration of the series differs between compounds; nearly all actives have a fitted effect of over 45% in size
Summary of the method: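 Kinetic, non-lysing viability readout. Seed HEK293 (600/well) with reagent, incubate 5 h at 37 C/5% CO2, pin 23 nL compound in DMSO, incubate at 37 C, read luminescence at 0, 8, 16, 24, 32, 40 h.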

[9] = A CellTox Green Cytotoxicity Assay to monitor cytotoxicity in HEK293 cells - 32 hour (AID 1224881); note: nearly all actives have a fitted effect of over 40% in size; note: potency is the fitted concentration of half-maximal effect
Summary of the method: as §1

Measured: Potency

CCC(=O)O[C@@H]1C[C@H]2CC[C@]1(C)C2(C)C
inactive: all assays above

CC[C@H](NC(C)C)[C@H](O)c1ccc(O)c2[nH]c(=O)ccc12
inactive: all assays above

CS(C)=O
not listed: [8]
inactive: all other assays above

CCCc1nc(C)c2c(=O)[nH]c(-c3cc(S(=O)(=O)N4CCN(CC)CC4)ccc3OCC)nn12
inactive: all assays above

COc1ccc(/C=C/S(=O)(=O)NC(=O)c2ccc(C)cc2Cl)cc1
not listed: [8]
inactive: all other assays above

Nc1ccc(C(=O)Oc2ccccc2)c(O)c1
inactive: all assays above

OCCc1ccncc1
inactive: all assays above

CCCC1CCOC(C)S1 (stereo not given)
inactive: all assays above

Cc1ccc2c(Cl)cc(Cl)c(O)c2n1
not listed: [8]
inactive: all other assays above

CCOC(=O)CC(O)(CC(=O)OCC)C(=O)OCC
inactive: all assays above

O=Cc1ccc(Cl)c([N+](=O)[O-])c1
not listed: [7]
inactive: all other assays above

CCCCCCCCCCCCCCCCN
inactive: [1] | [2] | [5] | [8]
active: [3] 10.7 µM | [4] 23.9 µM | [6] 21.3 µM | [7] 23.9 µM | [9] 16.9 µM

O=[N+]([O-])c1ccc(Cl)cc1Cl
inactive: all assays above

Nc1ccccc1Nc1ccccc1
inactive: all assays above

O=C(Cl)c1cc(Cl)cc(Cl)c1
inactive: all assays above

O=P(c1ccccc1)(c1ccccc1)c1ccccc1
inactive: all assays above

NCCOCCOCCN
inactive: all assays above

O=C(O)c1ccc2cc(O)ccc2c1
inactive: all assays above

CCc1ccc(C(=O)C(C)CN2CCCCC2)cc1 (stereo not given)
not listed: [8]
inactive: all other assays above

Cc1ccc(NC=O)c(C)c1
inactive: all assays above

CCCCOC(=O)CC#N
inactive: all assays above

CCCC(=O)OCc1ccccc1
inactive: all assays above

CCCCCC1CCC(=O)O1 (stereo not given)
not listed: [8]
inactive: all other assays above

Sc1nc(S)nc(S)n1
inactive: all assays above
